Source: PubChem BioAssay (several laboratories)
Mtb hypoxia inh: reduces hypoxia-regulated biosensor signal in M. tuberculosis. M. tuberculosis hypoxia-regulated fluorescent reporter, fluorescence. fluorescence inhibition, % (no concentration beside the values). 300,000 compounds, 0.1% hits; in the data active means fluorescence inhibition mostly above about 23%, no sharp cut-off; inactive means mostly below about 17%
3CLpro inhibitor: SARS-CoV 3CLpro protease inhibition | P0C6X7 | recombinant SARS-CoV 3CLpro, quenched FRET peptide cleavage | inhibition, % at 6 µM | 290,000 compounds, 0.14% hits; in the data active means inhibition above about 12%
VHR inh abs: inhibitors of human VHR1 phosphatase (DUSP3) | P51452 | recombinant VHR phosphatase, pNPP absorbance | inhibition, % at 13.3 µM | 290,000 compounds, 0.52% hits; in the data active means inhibition above about 50%
Target sequence (P51452 whole entry, looked up): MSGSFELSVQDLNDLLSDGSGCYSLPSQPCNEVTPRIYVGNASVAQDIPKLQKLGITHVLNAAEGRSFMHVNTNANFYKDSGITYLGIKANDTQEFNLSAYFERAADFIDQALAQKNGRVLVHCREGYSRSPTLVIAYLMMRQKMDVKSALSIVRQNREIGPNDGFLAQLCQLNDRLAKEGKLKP
Mtb BioA inh: BioA (M. tuberculosis) enzyme inhibition. inhibition, % at 9.99 µM. 360,000 compounds, 0.096% hits. AID 602481. purified M. tuberculosis BioA enzyme, plate reader; in the data active means inhibition above about 40%; inconclusive means no clear call, values can overlap the other calls
FadD28 binding: M. tuberculosis FadD28 bisubstrate binding inhibition; AID 588549; 360,000 compounds, 0.22% hits; FadD28 bisubstrate probe binding, fluorescence polarization; inhibition, % at 12.5 µM; in the data active means inhibition above about 8.5%, passing the limit was not always enough; inconclusive means no clear call, values can overlap the other calls
* = called active by the depositor; ? = inconclusive; . = not tested or not shown. Compounds with a hit are over-represented: about 0.7% of the library has one in this group of screens.

SMILES	Mtb hypoxia inh	3CLpro inhibitor	VHR inh abs	Mtb BioA inh	FadD28 binding
CCCCNC(=O)c1sc(=S)n2c1[nH]c(=O)c1ccccc12	7	6	20	3	24*
CCc1noc(C)c1C(=O)Nc1cc(S(=O)(=O)N2CCOCC2)ccc1OC(C)C	3	.	.	1	16*
O=C(O)CC(C(=O)O)N1C(=O)/C(=C/c2ccc(-c3nc4ccccc4s3)o2)SC1=S (centres undefined)	19	-11	21	-3	29*
O=C(CN1CCCC1)NC(c1ccccc1)c1ccccc1	6	-2	51*	-1	-1
Cc1ccccc1OCC(=O)ON=C(N)Cc1ccc(Cl)cc1	5	.	.	.	.
Cc1cccc(NC(=O)CN2C(=O)N/C(=C\c3cccn3-c3cccc(C(=O)O)c3)C2=O)c1	7	-1	-2	.	18*
CCOc1ccc(N(CC(=O)Nc2ccccc2OC)S(C)(=O)=O)cc1	9	2	-7	-1	-1
O=C(NCc1ccccc1)c1cc(-c2ccncc2)nc2ccccc12	5	-4	53*	-2	.
CCN(Cc1ccccc1)C(=O)CN1C(=O)c2ccccc2C1=O	-9	0	-5	-1	-1
C/C(=N\NC(=O)c1ccccc1O)c1c(O)n(C2CCCCC2)c(=O)[nH]c1=O	7	4	-25	2	12*
CCCN1CCC(=O)N([C@H](COc2ccccc2)c2ccccc2)CC1	.	-1	55*	5	-4
CCOc1cc(/C=C2/NC(=O)N(CC(=O)Nc3cccc(C)c3)C2=O)ccc1O	.	0	31	-1	16*
CC(=O)OC1CC2CCC3C(CC[C@@]4(C)C3CC([N+]3(C)CCCCC3)C4OC(C)=O)[C@@]2(C)CC1[N+]1(C)CCCCC1 (some centres undefined)	3	.	.	.	.
CSc1nc2ccc3nc(NC(=O)c4ccc(Cl)s4)sc3c2s1	.	-3	53*	-1	-2
O=C(O)c1ccc(N/N=C/c2ccc(-c3ccccc3)cc2)cc1	.	-3	2	.	19*
CCc1ccc2[nH]c(=O)c(CN(CCCN3CCOCC3)C(=O)Nc3ccc(Cl)cc3)cc2c1	.	-6	53*	.	-4
COc1ccccc1-n1c(SCC(=O)N(C)C2CCS(=O)(=O)C2)nc2ccccc2c1=O (centres undefined)	5	2	10	?	-1
CC(=O)CC1c2cc(F)ccc2S(=O)(=O)N1c1ccc(N(C)C)cc1 (centres undefined)	-3	.	.	.	.
Cc1ccc(C)c(Cn2nc(-c3ccccc3)ccc2=O)c1	11	6	53*	-1	-3
O=C(NCc1ccccc1Cl)/C(=C\c1cccnc1)NC(=O)c1ccccc1	-6	6	58*	1	0
CCN(CCCNc1cc2c(c(N)c1S(=O)(=O)O)C(=O)c1ccccc1C2=O)c1ccccc1	.	.	.	-1	29*
CC(C)(C)C1CCC(=O)N(C(CSc2ccc(Br)cc2)Cc2ccccc2)CC1 (centres undefined)	6	.	.	.	.
O=C(Nc1cccnc1)Nc1cc(Cl)cc(Cl)c1	-5	12	18	.	-17
COc1ccc(/C=C(\NC(=O)c2cccs2)C(=O)Nc2ccccc2C)cc1OC	8	7	-7	-1	-3
Cc1nc2c(C(=O)N3CCC4(CC3)OCCO4)cnn2c(C)c1Cc1cccc(Cl)c1	12	4	-13	17	-5
SMILES	Mtb hypoxia inh	3CLpro inhibitor	VHR inh abs	Mtb BioA inh	FadD28 binding
c1cc(-c2sc(-c3ccncc3)c(-c3ccncc3)c2-c2ccncc2)ccn1	-3	1	53*	2	-1
CN(C)c1cc(NN=Cc2ccccc2C(F)(F)F)nc(N(C)C)n1	1	.	.	.	.
COc1ccc(CC(NC(C)=O)C(=O)NC2CCN(C(=O)c3cccc(Cl)c3)CC2)cc1OC (centres undefined)	-13	1	53*	-2	1
Fc1ccc(CSc2nnc(-c3ccccn3)o2)cc1	39*	4	13	-1	-6
CC(=O)Nc1nonc1NC(C)=O	7	4	-6	0	-2
O=C1NN(c2ccc(Br)cc2)C(=O)/C1=C\c1ccc(O)cc1O	.	8	6	3	16*
CCNC(=O)C[C@@H]1CC[C@H]2[C@H](COc3ccc(NC(=O)Nc4cccc(F)c4)cc3C(=O)N2C)O1	.	.	.	8	.
CC1CN(C(C)CO)C(=O)c2cccc(NC(=O)c3ccncc3)c2OC1CN(C)C(=O)Nc1ccc2c(c1)OCO2 (centres undefined)	9	.	.	.	.
COc1ccc(OCC(O)Cn2c(N3CCCCC3)nc3c2c(=O)n(C)c(=O)n3C)cc1 (centres undefined)	1	2	58*	0	2
Cc1ccc2nc(NC(=O)c3ccccn3)sc2c1	10	7	52*	-1	0
CCNC(=O)COC(=O)CCC(=O)c1cccs1	6	-5	4	.	-2
CCc1ccc(C=NNC(=O)c2c[nH]c3ccccc23)s1	11	.	.	.	.
COc1cc(C=NNc2ccc(S(=O)(=O)Nc3ccccc3C(=O)O)cc2[N+](=O)[O-])ccc1O	22	.	.	10	50*
O=C(N/N=C/C(Cl)=C/c1ccccc1)c1cnccn1	.	-2	-9	22	1
COCc1ccc(C(=O)N2CCC(CCC(=O)Nc3cccc(C)c3)CC2)s1	1	4	5	1	-1
CCCC(C)NC(=O)c1sc2nc3n(c(=O)c2c1C)CCC3 (centres undefined)	16	4	54*	.	-5
COc1cccc(C=O)c1OCCN1C(=O)c2ccccc2C1=O	-8	4	17	65*	-1
CC1CN(C(C)CO)C(=O)c2cc(NC(=O)Cn3cnnn3)ccc2OC1CN(C)S(=O)(=O)c1cn(C)cn1 (centres undefined)	-2	.	.	.	.
O=C(O)c1ccccc1NN=Cc1c(Sc2nnnn2-c2ccccc2)nc2ccccn2c1=O	5	.	.	.	.
COC(=O)C1=C(c2ccc3ccccc3c2)CC2CCC1N2C (centres undefined)	-6	.	.	.	.
CC(=O)c1cc2c(cc1NC(=O)c1ccc(-n3nc(C)cc3C)cc1)OCO2	.	.	.	1	-4
Cc1ccc(NC(=O)c2ccc3nc(N4CCOCC4)sc3c2)c(Cl)c1	-4	-1	56*	-2	-3
Cn1c(=O)c2c(nc3n2CC(CO)O3)n(C)c1=O (centres undefined)	1	-3	59*	-2	-1
COc1ccc(C2C([N+](=O)[O-])=C(N)Oc3c2c(=O)oc2ccccc32)cc1 (centres undefined)	7	-3	36	.	.
COCCNC(=O)COC(=O)C=Cc1c(C)nn(Cc2ccc(Cl)cc2Cl)c1Cl	2	.	.	.	.
O=C(OCC(=O)C12CC3CC(CC(C3)C1)C2)c1ccc(CO)cc1	25*	.	.	0	-2
Cc1ccc(-c2nc(Nc3cccc(O)c3)c3ccccc3n2)cc1	5	-1	.	0	-12
